Screens: PubChem, National Center for Advancing Translational Sciences (NCATS)
KCNH2 3.1 inh: qHTS for Inhibitors of KCHN2 3.1: Mutant qHTS. U2OS KCNH2 3.1, thallium flux FluxOr; active compounds read low. activity change, % (tested at about 1.8 µM). 0.95% of 340,000 active. AID 720553, 2013;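 active = maximum activity change below -70%; inconclusive = maximum activity change from -70% to -50%; inactive = maximum activity change above -50%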;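 note: thallium influx rate constant from kinetic fluorescence after stimulation buffer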
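Thallium flux via FluxOr fluorescence (Red40 quencher, 45 min loading) in U2OS cells virally expressing the KCNH2 3.1 isoform (1.77 x 10^8 /mL virus, overnight at 37 C). Rate constants from 2-min kinetic reads post-stimulation, normalised to positive and negative controls.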
USP1 inh: Inhibitors of USP1/UAF1: Primary Screen; recombinant USP1/UAF1, Ub-Rhodamine cleavage fluorescence; Potency, µM (top dose mostly 57.1 µM), inactives show top-dose activity change, negative = inhibition, most hits filed as inhibitors; 0.23% of 390,000 active; AID 743255, 2014; active = well fitted inhibition curve with a large enough effect; inconclusive = small, poorly fitted or top-dose-only effect; inactive = no such curve, though single readings can be large or run the other way; note: potency is the fitted concentration of half-maximal effect; nearly all actives have a fitted effect of over 60% in size
Target sequence (O94782 whole entry, looked up): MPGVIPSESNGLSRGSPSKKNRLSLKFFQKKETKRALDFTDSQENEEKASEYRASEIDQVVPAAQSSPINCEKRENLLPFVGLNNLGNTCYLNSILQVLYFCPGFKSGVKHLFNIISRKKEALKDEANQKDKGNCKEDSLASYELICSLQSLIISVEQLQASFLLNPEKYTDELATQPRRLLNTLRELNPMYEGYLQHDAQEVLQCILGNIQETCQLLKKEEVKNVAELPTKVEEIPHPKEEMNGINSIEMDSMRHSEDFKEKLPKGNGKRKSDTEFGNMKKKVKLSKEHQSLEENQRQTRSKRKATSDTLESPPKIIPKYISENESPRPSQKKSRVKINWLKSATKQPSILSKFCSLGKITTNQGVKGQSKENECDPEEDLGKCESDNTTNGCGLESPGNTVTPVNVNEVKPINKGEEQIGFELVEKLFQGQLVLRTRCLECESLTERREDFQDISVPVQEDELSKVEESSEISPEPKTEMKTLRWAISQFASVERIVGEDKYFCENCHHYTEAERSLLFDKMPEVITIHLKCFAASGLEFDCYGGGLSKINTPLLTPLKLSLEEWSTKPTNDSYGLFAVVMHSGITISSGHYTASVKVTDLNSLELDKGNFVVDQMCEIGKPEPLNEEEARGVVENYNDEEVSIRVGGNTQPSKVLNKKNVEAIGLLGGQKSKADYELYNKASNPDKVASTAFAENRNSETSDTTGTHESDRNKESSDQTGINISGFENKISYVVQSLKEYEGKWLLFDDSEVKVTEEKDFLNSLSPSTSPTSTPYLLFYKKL
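In this screen, compounds sit with the deubiquitinase complex (1nM) for 15 min at room temperature before Ub-Rho is added at 150nM final. Fluorescence rise is then followed for 6 reads every 60 seconds.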
Giardia killer: Small Molecules that selectively kill Giardia lamblia: qHTS; Giardia lamblia trophozoite viability; activity change, % at 7.66 µM, hits read low; 0.15% of 340,000 active; in the data active = activity change below about -80%; inconclusive = between about -30% and that limit;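 note: parasites exposed to compound for two days anaerobically before the ATP read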
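Trophozoites 100 cells/well + cpd; 48 hrs, 37 deg C, anaerobic. ATPLite 1-Step added, 15-30 min RT, luminescence read (ATP-based viability).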
Coupling enz: qHTS Assay for Inhibitors of Fructose-1,6-bisphosphate Aldolase from Giardia Lamblia: Coupling assay counterscreen. coupling enzyme system counterscreen, AmpLite Red fluorescence. activity change, negative = inhibition, % at 58.2 µM, hits read low. 0.67% of 290,000 active. AID 2472, 2010; in the data active = activity change below about -30%
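Activity here indicates interference with the coupling reaction, not aldolase inhibition. Compounds at 57.5 uM final met coupling enzymes for 10 min at RT; substrate and AmpLite Red detection followed, with a 525/598 nm fluorescence read after 20 min.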
hERG WT inh: qHTS for Inhibitors of KCHN2 3.1: Wildtype qHTS | activity change, % at 1.84 µM | U2OS, BacMam KCNH2, thallium flux FluxOr; active compounds read low | AID 720551, 2013 | Voltage-gated inwardly rectifying potassium channel KCNH2 (Homo sapiens), Q12809 | 0.37% of 340,000 active;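 active = maximum activity change below -70%; inconclusive = maximum activity change between -70% and -50%; inactive = maximum activity change above -50%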
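U2OS cells transduced with wild-type KCNH2 virus are loaded with FluxOr dye for 45 min, and thallium flux is measured in kinetic reads before and after stimulation buffer. Rate constants are normalized to DMSO controls.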
* hit, by the source's call; ? = inconclusive; . = not tested or not shown; ! = not confirmed by another sample. Shown are actives, neighbours in structure and some others; about 1.7% of the full set was active somewhere. % is set by controls: 0 for no effect and ±100 for the full control effect.

SMILES	KCNH2 3.1 inh	USP1 inh	Giardia killer	Coupling enz	hERG WT inh
Cc1nc2nc(NC(=O)C(C)(C)C)[nH]n2c(=O)c1Cc1ccccc1	.	-15%	.	.	.
O=C1O[C@H](CN2CCOCC2)CN1/N=C\c1ccc([N+](=O)[O-])o1	.	.	.	-1	.
Cc1cccc(N2C(=O)c3cccc4c(N)ccc(c34)C2=O)c1	-29	28µM*	-2	-1	-25
CCN(CC)c1ccc(-c2c(C#N)c(N)nc(OC)c2C#N)cc1	-70*	5%	-12	-2	-9
COc1ccc(F)cc1C(=O)C1CCCN(Cc2cccn2-c2cccnc2)C1 (configuration not stated)	-19	-8%	-10	-7	14
Cc1ccc2nc(C)c(C(=O)N/N=C/c3cccs3)cc2c1	-149*	-6%	2	3	-2
Cc1ccc2nc(NC(=O)c3ccc(-c4nc5ccccc5s4)s3)sc2c1	-1	-21%	-8	1	-11
Cc1ccc(C(=O)COC(=O)[C@@H](NC(=O)c2ccco2)C(C)C)s1	3	0%	7	.	5
CCCC(=O)Nc1cc(OC)c(NC(=O)NC2CCCCC2)cc1OC	4	-11%	1	-45*	3
O=S(=O)(Nc1nc2ccccc2nc1Nc1ccc2c(c1)OCO2)c1ccccc1	-96*	-13%	-3	7	6
Cc1ccc(CN2CCC(c3nc4ccc(Cl)cc4[nH]3)CC2)cc1	-93*	3%	-6	0	-132*
O=C(NC1CC1)c1ccc(-c2nc3ccccc3s2)s1	6	-1%	-100*	3	-1
CCc1ccc(S(=O)(=O)/N=C2\C=C(Nc3ccc(O)cc3)C(=O)c3ccccc32)cc1	-6	10µM*	-19	-35*	3
Cc1cccc(N2CCN(C(=S)Nc3ccc4nc(N5CCN(C)CC5)cc(C)c4c3)CC2C)c1 (configuration not stated)	?	-21%	-89*	-1	-3
Cn1cc(CN2CCC(n3nccc3NC(=O)C3CCCC3)CC2)cn1	6	-18%	-11	.	0
CSc1ccc(C(=O)C2CCCN(Cc3cccc4nccnc34)C2)cc1 (configuration not stated)	-108*	-7%	47	-2	?
N#Cc1ccc(NC(=O)c2nc(-c3ccccc3)n(-c3ccccc3)n2)cc1	-36	-19%	-5	-38*	8
COc1ccc(C)cc1NC(=O)C(Sc1nnc(Nc2cc(C)ccc2OC)s1)c1ccccc1 (configuration not stated)	-11	-8%	-2	-3	-121*
CCCCN(C(=O)c1cc(S(=O)(=O)N2CCOCC2)ccc1F)c1c(N)n(CCCC)c(=O)[nH]c1=O	-7	-15%	13	.	0
COc1ccc(CN2CCCN(S(=O)(=O)c3ccc(Br)cc3)CC2)cc1	-102*	-5%	7	-1	-126*
O=C(c1cccn2c(=O)c3cc(Cl)ccc3nc12)N1CCN(Cc2ccc3c(c2)OCO3)CC1	-83*	-13%	3	1	8
COCCNC(=O)CSc1nc2ccccc2c(=O)n1CCC(=O)N1CCN(c2ccccc2)CC1	2	-4%	-1	1	5
COC(=O)CCCC1=CC2=C(c3ccccc3)C(=O)C(C)(OC(=O)C3CCCC3)C(=O)C2=CN1C1CCCCC1 (configuration not stated)	-3	-24%	20	-31*!	4
COc1ccc(NC(C)=O)cc1S(=O)(=O)N1CCN(C/C=C/c2ccccc2)CC1	-73*	-17%	2	5	12
COc1ccc(NC(=O)NCCn2nnc3cc(S(=O)(=O)N(C)C)ccc32)cc1	.	-25%	.	.	.
SMILES	KCNH2 3.1 inh	USP1 inh	Giardia killer	Coupling enz	hERG WT inh
Cc1ccc(C)c(NC(=O)C(c2ccccc2)N2CCN(CC(=O)N3CCOCC3)CC2)c1 (configuration not stated)	-89*	4%	23	.	-36
Cc1ccc(S(=O)(=O)N2CCN(c3ccnc(-c4cccs4)n3)CC2)cc1	.	.	-21	.	.
N#C/C(=C/c1ccc(N2CCCCC2)o1)C(=O)Nc1ccc(Cl)cc1	?	28µM*	-12	3	-38
COc1cc(-c2nn3c(-c4cc(-c5ccccc5)n[nH]4)nnc3s2)cc(OC)c1OC	.	.	-9	.	.
Cc1cc(/C=C2\NC(=S)N(C)C2=O)ccc1N1CCCC1	.	?	20	-2	-80*
COc1ccc(/C=N/NC(=O)c2nc(-c3ccccc3)cc(-c3ccccc3)n2)cc1O	-39	-20%	-1	0	-11
O=[N+]([O-])c1cccc(-c2nnc(C3CC3)o2)c1	-3	-27%	?	-1	-16
COc1ccc(C2/C=C\CN(CC(C)C)C(C)C(=O)N2Cc2ccc(F)cc2)cc1 (configuration not stated)	.	.	19	-1	.
COc1ccc(-n2cc(-c3ccccc3)c3c(SC(C)C(C)=O)ncnc32)cc1 (configuration not stated)	.	6%	.	.	.
COc1ccc(S(=O)(=O)NCc2cccn2Cc2cc(C)ccc2C)cc1OC	.	-19%	.	.	.
COC(=O)c1cc(S(=O)(=O)NCc2ccccc2Cl)c[nH]1	0	-21%	-9	0	27
CC(C)C[C@H](NC(=O)[C@H](C)NC(=O)CNC(=O)[C@H](CCCCN)NC(=O)[C@H](CCCN=C(N)N)NC(=O)[C@H](C)NC(=O)[C@H](Cc1ccccc1)NC(=O)[C@@H](N)CCCN=C(N)N)C(=O)N[C@@H](CCCN=C(N)N)C(=O)N[C@@H](CCC(N)=O)C(=O)N[C@@H](CCCCN)C(=O)N[C@@H](CC(N)=O)C(=O)N[C@H](C(N)=O)C(C)C	.	.	.	-1	.
CC[C@H](C)[C@H](NC(=O)[C@H](Cc1ccc(O)cc1)NC(=O)[C@@H](NC(=O)[C@@H](N)CCCN=C(N)N)C(C)C)C(=O)N[C@@H](Cc1cnc[nH]1)C(=O)N1CCC[C@H]1C(=O)N[C@@H](Cc1ccccc1)C(=O)O	.	.	.	4	.
CCN(CC)C(=O)c1ccc2c(c1[N+](=O)[O-])C(=O)c1ccccc1C2=O	.	.	.	-42*	.
Cc1ccccc1CNC(=O)C1CCCN(c2nnc(-n3c(C)ccc3C)s2)C1 (configuration not stated)	.	-2%	.	.	.
COc1cc2c(-c3ccccc3)c(C)oc2cc1/C=N/NC(N)=S	7	-13%	11	.	-10
Cc1cccc(-n2c(N)c(-c3nc4ccccc4n3C)c3nc4ccccc4nc32)c1	-96*	?	-18	0	-134*
CC1=Nc2ccccc2/C1=C\c1nc(-c2ccc(F)cc2)oc1O	-16	28µM*	-14	-1	-6
O=C(CN1CCN(C(c2ccccc2)c2ccccc2)CC1)N1CCOCC1	-15	1%	0	-4	11
Nc1ccc2nc3c(=O)n(CCc4ccccc4)c(=O)[nH]c3nc2c1	-6	16µM*	?	-20	-8
C=C1CCN([C@@H](Cc2ccccc2)C(=O)NCc2ccc(Cl)cc2)S(=O)(=O)c2ccccc21	-70*	-14%	8	.	-15
CCc1ccccc1OCCOc1ccc(C)cc1OC	-3	-23%	16	-1	-4
